Experimental data as given in PubChem BioAssay (NCI).
About 83,000 compounds went through this panel and 20% of them were active in at least one assay; those are over-represented in the sample as a whole.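 Percent growth is the endpoint: 0 to 100 indicates growth inhibition (40 means 60% inhibition), 0 means no net growth, and negative values indicate cell death.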 A number with no mark means an inactive call. Calls of active or inactive are those of the source. Rule for the calls: active = growth percent below 10; inactive = the rest.

test system: MDA-MB-468 breast; assay: NCI-60 one-dose screen, 48 h (100 = growth as untreated, 0 = no growth, -100 = all killed); conditions: 10 µM unless noted

Row | Structure (SMILES) | growth
1 | CN1C(=O)C2(SCC(C(=O)NCC(=O)OC(C)(C)C)N2C(=O)C2CCCCC2)c2ccccc21 (stereo not given) | 104%
2 | COc1ccc(-c2cc(C(=O)Nc3ccc(Br)cc3)nc3[nH]c(=O)sc23)cc1 | 33.2%
3 | CCCCCCCCCCCCCCCCCC1=NCCCN1CCO | 110%
4 | O=C(COc1ccc(-c2nc3ccccc3[nH]2)cc1)N=Nc1c(O)[nH]c2ccc(Cl)cc12 | 89.7%
5 | COc1ccc(/C=C2\CCC/C(=C\c3ccc(OC)c(OC)c3)C2=O)cc1OC | -16.6% (active)
6 | CC(c1ccccn1)C(C)(O)C(C)c1ccccn1 (stereo not given) | 106%
7 | CCOC(=O)c1c(C)nc2c(c1N)/C(=C/c1cccs1)C(=O)N2c1ccc(OC)cc1 | 28.2%
8 | CC(=O)Oc1c2c(nc3c1c1ccccc1n3Cc1ccccc1)-c1ccccc1C2 | 92.2%
9 | O=C(O)c1cn(-c2ccccc2)nc1-c1ccc(O)cc1 | 98.3%
10 | Cc1cc(-c2cc(C)c(N)cc2C)c(C)cc1N | 61%
11 | COc1ccc(-c2nc(/C=N/Nc3cc(C)nc4ccc(Cl)cc34)c(C)o2)cc1 | -73.7% (active)
12 | COc1ccc(-c2[nH]ncc2Nc2cc(OC)c(OC)c(OC)c2)cc1 | 21.7%
13 | N#Cc1nc(-c2ccccc2)oc1S(=O)(=O)N1CCN(CCc2ccccn2)CC1 | 25.7%
14 | COc1ccc(-c2nnc(SCC(=O)Nc3ccc(/C(C)=N\O)cc3)n2-c2ccccc2)cc1OC | 78.5%
15 | Ic1ccc(SSc2ccc(I)cc2)cc1 | 108%
16 | COc1ccc2c(c1)c(C(=O)c1nc(-c3cn(C)c4ccccc34)no1)cn2C | 108%
17 | CCn1cc(C(=O)O)c(=O)c2cc(F)c(N3CCN(S(=O)(=O)c4ccc(OC)c(OC)c4)CC3)cc21 | 100%
18 | COc1ccc(/C=C2\COc3ccc(O)cc3C2=O)c(OC)c1OC | 48.8%
19 | COc1cc(NC(=O)Nc2cnc(Nc3ccc(N4CCOCC4)cc3)nc2Oc2ccc(F)cc2)cc(OC)c1 | 95.5%
20 | Nc1nc(=O)c2ccccc2s1 | 109%

Row | Structure (SMILES) | growth
21 | COC(=O)/C=C1/SC(=NCc2ccccc2)N(CCc2c[nH]c3ccccc23)C1=O | 81.1%
22 | COc1ccc2c(c1)Nc1ccccc1S2 | 104%
23 | CCc1cc2n(n1)-c1ncc(C(=O)OC)cc1Oc1ccccc1-2 | 95.2%
24 | CCO/C=N/NC(=O)c1ccncc1 | 107%
25 | NC(=O)CC1(c2ccccc2)CCCCC1 | 104%
26 | O=Cc1nc2ccccc2[nH]1 | 108%
27 | CC(C)(C)c1ccc(C(=O)Nc2nc3ccc(O)cc3s2)cc1 | 18.6%
28 | COc1ccc(Nc2ncccc2C(=O)NCc2cn(Cc3cccc(Oc4ccccc4)c3)nn2)cc1 | 4.17% (active)
29 | Cc1nn(-c2ccc([N+](=O)[O-])cc2)c2ncnc(NCCc3ccccc3)c12 | 111%
30 | O=C(/C=C/c1cccnc1)NCCCCC1CCCN(C(=O)c2ccccc2)C1 (stereo not given) | 87.9%
31 | Clc1ccc(/C=C/c2cc(N3CCOCC3)c3cc(Cl)c(Cl)cc3n2)cc1 | 91.2%
32 | CCN(CC)CCNc1ccc([N+](=O)[O-])c2sc3cc(Cl)ccc3c(=O)c12 | 92.6%
33 | OC(COc1ccccc1)CN1CCN(c2ccc(Cl)cc2)CC1 (stereo not given) | 104%
34 | CN(C)c1ccc(-c2ccc(-c3ccc(C(=N)N)cc3)s2)cc1 | -69.7% (active)
35 | Nc1cc2ccncc2c2ccccc12 | 71.7%
36 | C=C(C)[C@@H]1CC[C@]2(C(=O)N3CCN(C)CC3)CC[C@]3(C)[C@H](CC[C@@H]4[C@@]5(C)C/C(=C/c6ccc(C(F)(F)F)cc6)C(=O)C(C)(C)[C@@H]5CC[C@]43C)[C@@H]12 | 107%
37 | O=C(CC(C(=O)c1ccccc1)N1CCOCC1)c1ccccc1 (stereo not given) | 101%
38 | CC(=O)O[C@H]1CC[C@]2(C)[C@H]3CC[C@@H]4[C@H]5[C@H](C(C)C)CC[C@]5(C(=O)OCC(CO)(CO)N=C(N)N)CC[C@@]4(C)[C@]3(C)CC[C@H]2C1(C)C | -25.5% (active)
39 | CC(C)[C@H]1COC(=O)N1[C@@H]1C(=O)N([C@@H](CCC(=O)N2CCN(C3CCCC3)CC2)C(=O)N[C@@H]2CCCc3ccccc32)[C@@H]1/C=C/c1cccc(Br)c1 | -21.6% (active)
40 | CCCCCCCC(=O)SCC/C=C/[C@@H]1CC(=O)NCc2cc(ccn2)C2=N[C@@](C)(CS2)C(=O)N[C@@H](C(C)C)C(=O)O1 | 12.2%
